Experimental findings from PubChem BioAssay AID624351 (Southern Research Specialized Biocontainment Screening …, 2012) are described below.

The campaign covered roughly 2,400 compounds. About 1,400 (58%) were called active. The set was probably picked from earlier hits. Some of the results follow. Unmarked numbers belong to inactive results.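 Rule for the calls: active = inhibition of 30% or more at any tested dose; inconclusive = primary hits over the limit that were never retested; inactive = the rest.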

This test can be described thus: coupled detection enzyme interference, dose response, artefact control for MgcRacGAP inhibitor project, biochemical, coupled enzyme counter-screen (AID 624351).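 For inhibition: 0% = median positive control wells and 100% = median negative control wells.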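 Note: signal is the ADP detection kit reading of free GDP without any GAP enzyme.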 The settings on record: ADP Hunter coupled enzyme counter-screen, fluorescence, no MgcRacGAP; series mostly up to 80 µM; inhibition: at the top concentration. (The purpose of a counterscreen is to sort out artefacts and off-target activity.)
As usually defined, the inhibition is the relative decrease from the control value, in per cent. In the case of `COc1ccc(N2CCN(C(CNS(=O)(=O)c3ccc4c(c3)OCCO4)c3ccco3)CC2)cc1` (stereo unspecified), the “inhibition” value is 21.5%.

As to `O=[N+]([O-])c1cccc(CN2CCN(c3cccc4[nH]ccc34)CC2)c1`, the IC50 is 46.7 µM (active). Take `Nc1ccc2c(c1)C(=O)c1cc(N)c(Cl)cc1-2`: the concentration for half-maximal inhibition (IC50) was 49.2 µM (active).

Consider `O=C(CN1CCCCCC1)NN(Cc1ccccc1)c1ccccc1`, for which the “inhibition” value was 13.4%.

Regarding `COc1cc(CNc2ccc3[nH]c(=O)[nH]c3c2)ccc1OCc1ccccc1F`, the “inhibition” value was 15.4%.

As for `CCC(C)n1c(=S)[nH]c2c(sc3ccc([N+](=O)[O-])cc32)c1=O` (stereo unspecified), the IC50 is 58.8 µM (active).

With `C/C=C/C=C/C(=O)[C@@H]1[C@@H]([C@]2(C)OC(=O)C(C)=C2O)[C@H]2/C(=C(O)/C=C/C=C/C)C(=O)[C@]1(C)C(=O)C2(C)O` (stereo partly specified), the “inhibition” value was -21.4%.

Turning to `CC(C)(C)N(NS(=O)(=O)c1ccc(F)cc1)c1ccccc1`, the “inhibition” value was 9.28%.

For `O=C(N/N=C/c1ccc(O)c(O)c1)C1c2ccccc2Oc2ccccc21`, the concentration for half-maximal inhibition (IC50) was 51 µM (active).

Turning to `O=C(Nc1ccc(C2=NCCN2)cc1)c1ccc(C(=O)Nc2ccc(C3=NCCN3)cc2)c([N+](=O)[O-])c1`, the “inhibition” value was 3.21%.

With `CC1CC(=O)N(c2ccc(NCCc3ccc(O)cc3)c([N+](=O)[O-])c2)C1=O` (stereo unspecified), the IC50 is 65.3 µM (active).

Regarding `Cc1ccc(/C=C/C(=O)Nc2ccc([N+](=O)[O-])c(NC(=O)/C=C/c3ccc(C)o3)c2)o1`, the “inhibition” value was -7.16%.

As for `Cc1nc2c(=O)[nH]c(=S)[nH]c2[nH]c1=O`, the “inhibition” value was 0.49%.

For `Cn1ccc(=Nc2ccc(NC(=O)c3ccc(N=c4ccn(C)c5ccc([N+](=O)[O-])cc45)cc3)cc2)cc1`, the “inhibition” value is 6.89%.

With `COc1cc(-c2cc(-c3ccc(O)cc3)nc(N)c2C#N)ccc1O`, the concentration for half-maximal inhibition (IC50) is 51.6 µM (active).

Regarding `CCOc1cc(/C=C2\N=C3CCCCCN3C2=O)ccc1O`, the half-inhibitory concentration (IC50) was 55.8 µM (active).

As to `C/C=C/c1ccc(OCCCCN2CCN(CC)CC2)c(OC)c1`, the “inhibition” value is 15.9%.

Regarding `O=C(O)CN1C(=O)/C(=C/c2ccc(SCc3ccccc3)o2)SC1=S`, the “inhibition” value was -9.9%.

On to `CCOc1c(Cl)cc(CNc2ccc(N3CCCC3)cc2)cc1OC`, for which the inhibition is -9.27% [at 5 µM].

Turning to `CC1CN(CCOCCOc2ccccc2-c2ccccc2)CC(C)O1` (stereo unspecified), the “inhibition” value was 22%.

For the compound `O=C(CN1CCN(C2CCCCC2)CC1)Nc1ccccc1-c1ccccc1`, the “inhibition” value was 27.4%.

Regarding `C#CCOCCOCCOCCNc1nc(N2CCN(C(=O)[C@H](CCCCN)n3cc(CN)nn3)CC2)nc(N2CCN(C(=O)[C@H](CCC(=O)O)n3cc([C@@H](N)CCCCN)nn3)CC2)n1`, the “inhibition” value is 0.72%.

On to `Cc1cc(=O)[nH]c2c(N=Nc3ccc(O)cc3)c(N)nn12`, for which the IC50 is 13.2 µM (active).

On to `CCN1CCN(CCOc2cccc(Cl)c2Cl)CC1`, for which the “inhibition” value is 20.8%.

On to `CCN(CC)CCn1c2ccccc2c(=O)c2c(O)ccc(O)c21`, for which the “inhibition” value was -1.29%.

On to `O=C1C=CC(=O)N1c1ccc(Nc2ccccc2)cc1`, for which the IC50 is 34 µM (active).

With `O=C(CCCCCNC(=O)c1ccccc1)N/N=C/c1ccc(O)cc1O`, the IC50 is 71 µM (active).

Regarding `O=C(O)c1ccc2c(c1)C(=O)/C(=C\c1ccco1)C2=O`, the “inhibition” value was -0.18%.

As for `COc1cccc(Nc2nc(-c3ccc(O)cc3)cs2)c1`, the IC50 is 63.7 µM (active).

With `Cn1c(=O)[nH]c(=O)c2c1[nH]c(=S)n2Cc1ccccc1`, the half-inhibitory concentration (IC50) is 19.2 µM (active).

In the case of `Cc1cc(Cl)c(OCCOCCN2CCN(C)CC2)c(Br)c1`, the “inhibition” value is 24.2%.

`CC(=O)N1CCC(=NNC(=O)c2cc3ccccc3cc2O)CC1`: the “inhibition” value was 24.4%.

`O=C(Cc1coc2cc(O)ccc12)N1CCN(S(=O)(=O)c2ccc(Br)cc2)CC1`: the IC50 was 21.6 µM (active).

On to `S=C(c1ccccc1)N1CCN(c2ccccc2)CC1`, for which the “inhibition” value was 3.57%.

Regarding `O=C1C=CC2(C=C1)O[C@H](Cc1ccccc1)[C@@H](Cc1ccccc1)O2`, the “inhibition” value is 4.01%.

As for `COc1cc(/C=C/C(=O)OCC(=O)Nc2cccc(F)c2)ccc1O`, the IC50 was 41 µM (active).

Take `COc1ccc(N=Nc2cc(OC)c(N)cc2OC)cc1`: the IC50 was 39.2 µM (active).

`CCN=C1S/C(=C\c2ccc(O)c(OCC)c2)C(=O)N1CC`: the IC50 was 39 µM (active).

Regarding `O=C(N/N=C/c1ccc(O)c(O)c1)c1ccc(-n2cnnn2)cc1`, the IC50 is 18.7 µM (active).

For `COc1cc(/C=N/NC(=O)CN(Cc2ccccc2)S(=O)(=O)c2ccc3c(c2)OCCO3)ccc1O`, the IC50 was 73 µM (active).

`Cc1oc(-c2ccccc2)cc1C(=O)Nc1ccc(N(C)C)cc1`: the concentration for half-maximal inhibition (IC50) was 65.5 µM (active).

As for `C=C(CN(C)C)C(=O)c1ccc(OC2OC(COC(C)=O)C(OC(C)=O)C(OC(C)=O)C2OC(C)=O)cc1` (stereo unspecified), the “inhibition” value was -2.5%.

The term IC50 denotes the point on the concentration scale where inhibition reaches its midpoint.

For `CCOC(=O)C1CCCN(C2=NC(=O)/C(=C/c3ccc(O)c(OCC)c3)S2)C1` (stereo unspecified), the IC50 was 29.8 µM (active).

Turning to `C#CCOCCOCCOCCNc1nc(N2CCN(C(=O)[C@H](CCCCN)n3cc([C@@H](N)C(C)CC)nn3)CC2)nc(N2CCN(C(=O)[C@H](Cc3cc4ccccc4[nH]3)n3cc([C@@H](N)C(C)CC)nn3)CC2)n1` (stereo partly specified), the “inhibition” value was 2.45%.

For the compound `CCN(CC)c1ccc(/C=C2/SC(=O)N(C(C)C)C2=O)o1`, the IC50 was 58.5 µM (active).

For the compound `O=C(/C=C\c1ccco1)c1ccc(NC(=O)c2ccco2)cc1`, the “inhibition” value was -1.43%.

`COc1cc(CNc2ccc3[nH]c(=O)[nH]c3c2)ccc1OCc1c(F)cccc1Cl`: the “inhibition” value was 6.31%.

Consider `Oc1ccc(/C=N/Nc2nc(N3CCCC3)nc(N3CCCC3)n2)cc1O`, for which the concentration for half-maximal inhibition (IC50) was 48.3 µM (active).

With `Cc1ccccc1C(=O)Nc1ccc(N2CCCC2)cc1`, the IC50 was 70.8 µM (active).

With `CCN1CCN(CC(=O)Nc2cc(C(F)(F)F)ccc2OCCOC)CC1`, the “inhibition” value was 28.5%.

`O=C(CSc1nnnn1C1CC1)N1CCN(c2ccc(O)cc2)CC1`: the IC50 was 31.5 µM (active).

In the case of `Clc1cccc(-c2ccc(C=Nc3ccc(N4CCOCC4)cc3)o2)c1Cl`, the IC50 was 14.8 µM (active).

Take `CN(C)CCCn1c(SCc2ccc(Cl)cc2)nnc1-c1ccncc1`: the “inhibition” value was 13%.

`O=[N+]([O-])c1ccccc1Nc1ccc(O)cc1`: the concentration for half-maximal inhibition (IC50) was 16.3 µM (active).

With `O=C1c2cccc(NCCCNCCO)c2C(=O)c2cccc(NCCCNCCO)c21`, the “inhibition” value is 25.1%.

Regarding `Cc1cc(=O)c2c(O)c(O)ccc2o1`, the IC50 was 41.8 µM (active).
